Consider 40 compounds from PubChem BioAssay (Tox21).

Activity calls are given as the source filed them. Calls come from the whole dose curve; as a rule, active = well fitted activation curve with a large enough effect in the repeat runs; inconclusive = weak or mixed curves; inactive = flat fitted curve, though single readings scatter.
% is set by controls: 0 for no effect and ±100 for the full control effect.

Sequence of KiSS-1 receptor (Homo sapiens) (Q969F8 whole entry, looked up): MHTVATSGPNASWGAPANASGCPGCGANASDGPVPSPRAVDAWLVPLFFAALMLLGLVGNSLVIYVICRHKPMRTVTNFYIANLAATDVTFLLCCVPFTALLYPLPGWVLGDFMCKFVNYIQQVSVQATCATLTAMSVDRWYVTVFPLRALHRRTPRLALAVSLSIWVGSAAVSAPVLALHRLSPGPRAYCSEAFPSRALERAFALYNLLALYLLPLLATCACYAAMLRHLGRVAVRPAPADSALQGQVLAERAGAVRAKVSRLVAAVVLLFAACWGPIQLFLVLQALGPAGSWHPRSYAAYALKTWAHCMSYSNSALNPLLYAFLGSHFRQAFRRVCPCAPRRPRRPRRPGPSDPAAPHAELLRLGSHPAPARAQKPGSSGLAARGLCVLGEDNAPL

This assay deals with KiSS-1 receptor (Homo sapiens) (UniProt Q969F8). The experiment in a line: Human kisspeptin (KISS1R) small molecule agonists, calcium flux assay in KISS1R-HEK293 cells (AID 1920064). The settings on record: KISS1R-HEK293, calcium flux fluorescence, agonist; series mostly up to 76.8 µM; activation: at the top concentration. The source says:
National Center for Advancing Translational Sciences [NCATS]
Division of Preclinical Innovation [DPI]
U.S. Environmental Protection Agency [EPA]
National Institutes of Environmental Health Sciences [NIEHS]
National Toxicology Program [NTP]
U.S. Food and Drug Administration [FDA]
Kisspeptin and its receptor KISS1R play key roles in mammalian reproduction due to their involvement in the onset of puberty and control of the hypothalamic-pituitary-gonadal axis such as regulates GnRH release from the hypothalamus. The kisspeptin/KISS1R system also plays a direct role in peripheral organs (including the ovary, testis, uterus, and placenta) and is implicated in reproductive diseases such as miscarriage and polycystic ovary syndrome (PCOS). Abnormal KISS1R activity is associated with abnormal puberty, infertility, endometriosis, and hormone-dependent tumors. The KISS1 receptor (KISS1R, also called GPR54), a G-protein-coupled receptor (GPCR), acts (through phospholipase C) to increase intracellular inositol trisphosphate and then release intracellular calcium stores. Cell-based KISS1R-HEK293 assay is using HEK293 cells that have been genetically engineered to express the human KISS1R, which activity can be measured by calcium signaling. A compound/drug can activate (agonist) KISS1R that can be monitored by levels of intracellular calcium.
KISS1R-HEK293 cells developed by Codex Corp contain human KISS1R gene, which was stably integrated into HEK 293 cells. The compound activation can be detected by fluorescence intensity via calcium flux assay. This cell line has been used to screen the Tox21 10K compound library to identify agonists of KISS1R.
KISS1R-Hek293 cells were dispensed at 1500 cells/4uL/well in 1536-well black wall/clear bottom plates using a multidrop dispenser. After the assay plates were incubated at a 37 C/5% CO2 incubator for 18 hours, 4 microL of Calcium Dye Solution was added to each well. The plates were incubated at 37 C for 1 hour. And then 23 nL of compounds dissolved in DMSO, positive controls, or DMSO only was transferred to the assay plate by a pin tool station. The fluorescence intensity in the plates was measured using FDSS 7000EX kinetic plate reader with a filter set of Ex/Em=480/540 for 3 min at 1 sec intervals. Each test compound was measured at 15 concentrations and in triplicates.
(Calcium flux is commonly read through the fluorescence of an indicator in the cells.)
Take `CO[C@]1(NC(=O)CSC(F)F)C(=O)N2C(C(=O)O)=C(CSc3nnnn3CCO)CO[C@H]21`: the “activation” value was -0.0402% [at 35.3 µM] (inactive). Regarding `Cc1c(Nc2ncccc2C(=O)O)cccc1C(F)(F)F`, the “activation” value was 0.513% [at 35.3 µM] (inactive).

As to `C=CC(C)(CCC=C(C)C)OC(=O)/C=C/c1ccccc1` (stereo not given), the “activation” value is 6.61% (inactive). As for `COc1cc(NC(C)CCCN)c2ncccc2c1` (stereo not given), the “activation” value is -0.203% [at 35.3 µM] (inactive).

On to `CCCCCCCCCCCCCC[P+](CCCC)(CCCC)CCCC` (tested in a mixture with another compound), for which the “activation” value is 0.638% (inactive). Take `Cc1ccc(C(C)(C)C)c(O)c1`: the Potency result is “inactive”. In the case of `Brc1c2ccccc2c(Br)c2ccccc12`, the activation is 0.391% [at 6.97 µM] (inactive). `Cc1cc2c(cc1CC(=O)c1sccc1S(=O)(=O)Nc1onc(C)c1Cl)OCO2`: the “activation” value is -2.23% [at 35.3 µM] (inactive). For `CC(O)C#CC(C)O` (stereo not given), the “activation” value was -0.871% (inactive). With `CC(C)(C)c1ccc(C(O)CCCN2CCC(C(O)(c3ccccc3)c3ccccc3)CC2)cc1` (stereo not given), the “activation” value was -1.14% [at 35.3 µM] (inactive).

On to `CN1CC[C@H](c2c(O)cc(O)c3c(=O)cc(-c4ccccc4Cl)oc23)[C@H](O)C1`, for which the “activation” value is 0.823% [at 35.3 µM] (inactive). On the same count and under the same terms, to `O=C1CCCN1C1CCCCC1` belongs -1.32% (inactive); to `CCCCCCCC#N`, -0.479% (inactive); to `Cc1c(NC(=O)c2cccnc2)c(=O)n(-c2ccccc2)n1C`, -2.08% [at 35.3 µM] (inactive). For the compound `CN(C)CCCO[C@@H]1[C@H]2OC(C)(C)O[C@H]2O[C@@H]1C(O)CO` (stereo not given in full), the “activation” value is -0.0847% [at 35.3 µM] (inactive).

Turning to `CCCC(=O)O[C@]1(C(=O)CO)CC[C@H]2[C@@H]3CCC4=CC(=O)CC[C@]4(C)[C@H]3[C@@H](O)C[C@@]21C`, the “activation” value is -0.282% [at 35.3 µM] (inactive). For `O=C1NCC2(CCN(CCc3ccccc3)CC2)O1`, the “activation” value was 1.13% [at 35.3 µM] (inactive). Turning to `CC1=C(C(=O)O)N2C(=O)[C@@H](NC(=O)[C@H](N)c3ccc(O)cc3)[C@H]2SC1`, the “activation” value was 0.875% [at 35.3 µM] (inactive). In the case of `CC(C)(C)CC(C)(C)c1ccc(OCCO)cc1`, the “activation” value is -0.413% (inactive). Same read-out and setting: to `CCCCC(CC)COP(=O)(O)O` (stereo not given) belongs 0.227% (inactive); to `C[C@H](CCC(=O)O)[C@H]1CC[C@H]2[C@@H]3[C@H](O)C[C@@H]4C[C@H](O)CC[C@]4(C)[C@H]3CC[C@]12C`, 13.8% (inactive); to `CC(=O)Nc1ccccc1O`, 0.286% (inactive). Regarding `Cc1cccc(Br)c1`, the “activation” value was 1.33% (inactive). Regarding `CC(=O)OC(C)OC(=O)C(C)c1ccc(-c2ccccc2)c(F)c1` (stereo not given), the “activation” value is -1.61% [at 35.3 µM] (inactive). Turning to `C[C@@H]1C[C@H]2[C@@H]3C[C@H](F)C4=CC(=O)C(Cl)=C[C@]4(C)[C@@]3(F)[C@@H](O)C[C@]2(C)[C@@]1(O)C(=O)CO`, the “activation” value was 3.44% [at 35.3 µM] (inactive). Regarding `C1CCC2(CCCCO2)OC1`, the “activation” value was -1.03% (inactive). Turning to `NC(=O)C1(N2CCCCC2)CCN(CCCN2c3ccccc3CCc3ccc(Cl)cc32)CC1`, the “activation” value was 4.81% [at 35.3 µM] (inactive). `CCCCCCCC/C=C\CCCCCCCC(=O)OCCO`: the “activation” value was -1.3% (inactive). `CN(C(=O)CN(CCO)CC(=O)N(C)C(C)(C)Cc1ccccc1)C(C)(C)Cc1ccccc1`: the “activation” value is -3.37% [at 35.3 µM] (inactive).

As to `O=C(OCCOCCOCCOC(=O)c1ccccc1)c1ccccc1`, the “activation” value is 0.755% (inactive).

With `CC1CC(OC(=O)C(O)c2ccccc2)CC(C)(C)N1C` (stereo not given), the “activation” value is 1.78% [at 35.3 µM] (inactive). Take `C=CC(=O)N1CCOCC1`: the “activation” value was -1.34% (inactive). Same read-out and setting: to `C#CC(O)C(CC)CCCC` (stereo not given) belongs 0% (inactive); to `CCC(C)(CCC(C)C)C(=O)[O-].CCC(C)(CCC(C)C)C(=O)[O-].[Zn+2]` (stereo not given), 10.4% (inactive). On the same count and under the same terms, for `CCN(Cc1ccncc1)C(=O)C(CO)c1ccccc1` (stereo not given) the value was -0.793% [at 35.3 µM] (inactive); for `CC(C)(COC(=O)c1ccccc1)COC(=O)c1ccccc1`, 26.1% (inactive). Consider `CNc1ncnc2nc[nH]c12`, for which the “activation” value was -0.343% (inactive).

As to `Cc1cccc(C)c1NC(=O)CN(CC(=O)O)CC(=O)O`, the “activation” value is 0.0261% [at 35.3 µM] (inactive).

For the compound `C/C(CC(C)C)=N\O`, the “activation” value was -0.0598% (inactive). The same measure, in the same setting: to `COC(C(=O)O)c1ccccc1` (stereo not given) belongs 2.64% (inactive).
